# HP1b binding inh: HTS for Inhibitors of HP1-beta Chromodomain Interactions with Methylated Histone Tails; Chromobox protein homolog 1 (Homo sapiens), P83916; AlphaScreen HP1-beta / biotin-H3K9me3 peptide binding; Potency, µM (highest dose often 114 µM), inactives show at the top dose activity change, negative = inhibition, actives largely listed as inhibitors; actives 0.56% (n = 390,000); AID 540317, 2011; note: nearly all actives have a fitted effect of over 70% in size
#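 AlphaScreen: HP1-beta (50 nM) preformed 30 min with biotin-H3(1-18)K9me3 peptide (50 nM) in PBS pH 7.4, 0.01% Tween-20. Compound added for 30 min at RT, then streptavidin donor/nickel chelate acceptor beads (10 ug/mL) for 30 min.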
# Sfp inh: qHTS Assay for Inhibitors of Bacillus subtilis Sfp phosphopantetheinyl transferase (PPTase). Biochemical Sfp PPTase activity, qHTS. actives 3.5% (n = 310,000). Potency, µM, without a hit: largest response in the series, negative = inhibition, usual class: inhibitors. 4'-phosphopantetheinyl transferase ffp (Bacillus subtilis), Q9F4F7;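 note: the enzyme is Sfp with the accession as filed and its product quenches rhodamine fluorescence; 0% = enzyme reaction without inhibitor and -100% = no enzyme wells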
#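 With Hepes-Na pH 7.6 buffer containing 10 mM MgCl2, Sfp (15 nM) modified BHQ-2-YbbR (12.5 uM) using rhodamine-CoA (5 uM). Two reads 30 minutes apart at 525/598 nm yielded each well's rate.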
# JMJD2A Tudor: qHTS Assay for Inhibitors of JMJD2A-Tudor Domain. Lysine-specific demethylase 4A (Homo sapiens), O75164. actives 4.4% (n = 390,000). AID 504339, 2011. Potency, µM (doses to about 114 µM), for the others: top-dose activity change, negative = inhibition, usual class: inhibitors. AlphaScreen JMJD2A-Tudor / H3K4me3 peptide binding; note: % is set by controls: 0 for no effect and ±100 for the full control effect; nearly all actives have a fitted effect of over 50% in size
# BAZ2B block: qHTS Assay for Inhibitors of BAZ2B | Potency, µM (series often up to 114 µM), for the others: top-dose activity change, negative = inhibition, most hits filed as inhibitors | AID 504333, 2011 | Bromodomain adjacent to zinc finger domain protein 2B (Homo sapiens), Q9UIF8 | actives 4.4% (n = 360,000) | AlphaScreen BAZ2B-H3K14Ac peptide displacement; note: % is set by controls: 0 for no effect and ±100 for the full control effect; nearly all actives have a fitted effect of over 60% in size
# Target sequence (Q9UIF8 whole entry, looked up, the tested form may be a part): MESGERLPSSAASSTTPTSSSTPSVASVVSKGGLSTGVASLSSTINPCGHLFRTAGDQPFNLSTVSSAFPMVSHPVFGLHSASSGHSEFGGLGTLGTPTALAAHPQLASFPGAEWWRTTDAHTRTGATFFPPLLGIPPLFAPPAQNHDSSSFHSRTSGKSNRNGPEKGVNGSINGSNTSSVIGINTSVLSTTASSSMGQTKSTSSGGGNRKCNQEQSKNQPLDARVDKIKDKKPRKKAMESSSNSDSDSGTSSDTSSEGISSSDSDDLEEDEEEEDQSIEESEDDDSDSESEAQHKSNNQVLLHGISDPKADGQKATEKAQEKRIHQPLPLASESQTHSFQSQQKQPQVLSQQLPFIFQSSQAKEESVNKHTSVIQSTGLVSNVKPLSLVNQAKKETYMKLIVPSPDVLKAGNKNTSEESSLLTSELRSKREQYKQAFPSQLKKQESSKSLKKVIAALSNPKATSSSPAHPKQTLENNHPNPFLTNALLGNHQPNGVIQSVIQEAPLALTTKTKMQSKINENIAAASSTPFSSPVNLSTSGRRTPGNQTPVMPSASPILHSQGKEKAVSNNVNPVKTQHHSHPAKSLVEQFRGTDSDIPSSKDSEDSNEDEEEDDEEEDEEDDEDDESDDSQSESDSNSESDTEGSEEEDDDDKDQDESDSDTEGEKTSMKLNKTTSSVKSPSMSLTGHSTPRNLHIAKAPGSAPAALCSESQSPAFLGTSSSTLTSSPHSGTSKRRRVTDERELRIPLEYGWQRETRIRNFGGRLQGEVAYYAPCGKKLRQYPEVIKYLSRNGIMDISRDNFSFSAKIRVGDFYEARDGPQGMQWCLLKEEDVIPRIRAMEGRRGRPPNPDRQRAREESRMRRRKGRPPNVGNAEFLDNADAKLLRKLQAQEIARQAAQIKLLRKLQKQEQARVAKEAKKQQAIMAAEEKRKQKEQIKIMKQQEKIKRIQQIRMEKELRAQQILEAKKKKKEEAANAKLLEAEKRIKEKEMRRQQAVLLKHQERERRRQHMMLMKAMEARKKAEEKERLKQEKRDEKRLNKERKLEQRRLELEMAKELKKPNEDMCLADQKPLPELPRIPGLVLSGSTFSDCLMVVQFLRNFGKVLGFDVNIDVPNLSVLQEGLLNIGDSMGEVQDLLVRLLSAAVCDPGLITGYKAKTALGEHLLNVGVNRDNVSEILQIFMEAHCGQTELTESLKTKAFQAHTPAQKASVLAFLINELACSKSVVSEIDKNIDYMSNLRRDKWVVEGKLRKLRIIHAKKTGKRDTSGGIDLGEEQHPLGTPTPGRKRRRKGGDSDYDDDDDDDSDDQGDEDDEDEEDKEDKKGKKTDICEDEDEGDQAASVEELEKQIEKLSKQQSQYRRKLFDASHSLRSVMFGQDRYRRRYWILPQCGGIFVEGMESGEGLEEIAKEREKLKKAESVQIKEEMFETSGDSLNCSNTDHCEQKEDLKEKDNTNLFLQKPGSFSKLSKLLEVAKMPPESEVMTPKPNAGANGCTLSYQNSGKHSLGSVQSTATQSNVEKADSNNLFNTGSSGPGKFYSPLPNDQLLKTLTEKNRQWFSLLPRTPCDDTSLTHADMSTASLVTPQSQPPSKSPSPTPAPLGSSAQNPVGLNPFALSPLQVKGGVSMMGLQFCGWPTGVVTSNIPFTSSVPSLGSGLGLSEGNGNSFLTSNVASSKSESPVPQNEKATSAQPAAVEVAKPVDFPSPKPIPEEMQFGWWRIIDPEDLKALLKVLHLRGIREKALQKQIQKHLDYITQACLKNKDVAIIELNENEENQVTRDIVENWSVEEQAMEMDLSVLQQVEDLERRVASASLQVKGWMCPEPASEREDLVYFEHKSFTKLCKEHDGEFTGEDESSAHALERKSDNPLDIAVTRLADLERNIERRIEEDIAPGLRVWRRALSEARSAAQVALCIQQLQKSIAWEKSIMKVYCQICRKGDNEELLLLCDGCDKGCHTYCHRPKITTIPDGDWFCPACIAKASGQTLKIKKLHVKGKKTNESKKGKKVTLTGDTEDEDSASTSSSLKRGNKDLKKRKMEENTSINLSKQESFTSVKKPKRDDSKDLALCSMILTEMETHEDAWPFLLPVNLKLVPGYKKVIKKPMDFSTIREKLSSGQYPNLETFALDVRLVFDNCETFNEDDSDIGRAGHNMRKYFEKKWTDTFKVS
#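 Complex of BAZ2B and biotin-H3K14Ac (50 nM apiece) forms over 30 min at RT, then faces library compounds up to 110 uM for another 30 min; AlphaScreen beads added, 20 min dark incubation, luminescence read.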
# G9a block: qHTS Assay for Inhibitors of Histone Lysine Methyltransferase G9a; G9a H3K9 monomethylation, AlphaScreen, 2 h; Histone-lysine N-methyltransferase EHMT2 (Homo sapiens), Q96KQ7; Potency, µM (doses to about 102 µM), for inactives: at the top dose activity, negative = inhibition, usual class: inhibitors; actives 8.8% (n = 350,000); note: % is set by controls: 0 for no effect and ±100 for the full control effect; nearly all actives have a fitted effect of over 75% in size
#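 Enzyme 20 nM + cpd, 15 min RT; add b-H3K9 pep 500 nM / SAM 20 uM; 2 h RT; anti-H3K9me1 Ab 0.5 ug/mL + SA donor / anti-rabbit acceptor beads 20 ug/mL each, 10 min; AlphaScreen read.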
# Starred values were filed as active, the others as inactive; u = inconclusive; x = no result shown; [ ] = remark or other dose. Sampled rows, rich in hits. Any-hit rate of the full collection: about 12%. Calls come from the whole dose curve; as a rule, active = well fitted curve in the direction sought with a large enough effect; inconclusive = small, poorly fitted or top-dose-only effect, or another doubt; inactive = no such curve, though single readings can be large; an effect the other way counts as inactive or inconclusive. Potency is the fitted concentration of half-maximal effect.
SMILES,HP1b binding inh,Sfp inh,JMJD2A Tudor,BAZ2B block,G9a block
COc1cccc(-c2nn(-c3ccccc3)cc2CN(C)Cc2c(C)nc3ccccn23)c1,-28%,56µM*,56µM*,-38%,u
CS(=O)(=O)c1ccccc1C(=O)N1CCN(S(=O)(=O)c2ccc(C3CCCCC3)cc2)CC1,7%,x,-32%,-32%,50µM*
O=C(Nc1ccc(Br)cc1)c1cccc(S(=O)(=O)N2CCc3ccccc32)c1,15%,x,4%,2%,9%[59 µM]
Cc1ccc(CNC(=O)CCc2c(C)nn(-c3ccc(N4CCCCC4)nn3)c2C)cc1,32%,x,-16%,-34%,1%[59 µM]
O=c1oc2ccccc2nc1/C=C(\O)c1ccc(Br)cc1,33%,56µM*,-15%,6%,x
CC1CN(S(=O)(=O)c2ccc(C(=O)N(CCCN(C)C)c3nc4cc5c(cc4s3)OCCO5)cc2)CC(C)O1 (configuration not stated),4%,x,-36%,-5%,50µM*
O=C(NCc1ccccc1)c1csc2c1CCCCC2,16%,22%,-16%,-12%,-33%
COC(=O)c1cnc(NNC(=O)c2ccc([N+](=O)[O-])cc2)nc1C(F)(F)F,10%,11%,-22%,3%,2%
NS(=O)(=O)c1ccc(NC(=O)CCn2c(=O)oc3ccccc32)cc1,16%,x,-13%,1%,6%[59 µM]
CN(C)c1ccc(CNC(=O)CN2C(=O)c3cccnc3Oc3ccc(Cl)cc32)cc1,14%,x,-12%,-11%,u
CCc1ccc(OCCCCCn2ccnc2)cc1,56µM*,-24%,2.5µM*,50µM*,10µM*
CCOC(=O)C1CCCN(C(=O)c2nn(-c3ccc(C)cc3)c(=O)c3c2c2ccccc2n3C)C1 (configuration not stated),30%,x,-14%,x,-20%[59 µM]
C#CCOCCOCCOCCNc1nc(N2CCN(C(=O)C([C@@H](C)CC)n3cc(C(N)Cc4ccc(O)cc4)nn3)CC2)nc(N2CCN(C(=O)[C@H](CCC(=O)O)n3cc(C(N)Cc4ccc(O)cc4)nn3)CC2)n1 (some centres not stated),31%,-2%,50µM*,56µM*,u
COc1ccc(C(=O)Nc2cc(OC)cc3cccnc23)cc1,52%,-11%,5%,-7%,6%[2.33 µM]
CCOc1ccc(Nc2c3ccccc3nc3ccccc23)cc1,u,-12%,-28%[11.4 µM],35µM*,32µM*
Cc1ccc2c(c1)c1c(n2CC(O)Cn2c(C)nc3ccccc32)/C(=N\O)CCC1 (configuration not stated),-10%,1%,u,u,18µM*
COc1ccccc1S(=O)(=O)Cc1ccc(C(=O)NCCCN2CCN(c3ccc(F)cc3)CC2)o1,-3%,-6%,-40%,u,-3%
CCc1ccccc1N1CCN(S(=O)(=O)c2cc(OC)ccc2OC)CC1,38%,-13%,-4%,10%,-2%
COc1ccc(-c2csc(Cc3nnc(N4CCOCC4)n3-c3ccccc3)n2)cc1,19%,-3%,-21%,5%,50µM*
COc1ccc(S(=O)(=O)Oc2c(OC)cc(C(=S)N3CCOCC3)cc2OC)cc1,-19%,28µM*,-29%,-23%,22µM*
CCc1ccc(NC(=O)Nc2cc(C(=O)O)ccc2N2CC3CC(C2)c2cccc(=O)n2C3)cc1 (configuration not stated),56%,11%,-23%,-14%,-10%[59 µM]
Cc1nc(N)nc(N)c1-c1ccc([N+](=O)[O-])cc1,16%,x,-10%,x,x
COc1ccc(C(=O)c2ccccc2Cl)cc1,91%,13%,49%,28%,78%
CCN(CCCNC(=O)c1ccc(N2CCCC2=O)cc1)c1cccc(C)c1,-12%,8%,-23%,-37%,28µM*
COc1cc(S(=O)(=O)N2CCN(Cc3ccccc3)CC2)ccc1Br,18%,0%,-11%,4%,45µM*
SMILES,HP1b binding inh,Sfp inh,JMJD2A Tudor,BAZ2B block,G9a block
COc1ccc(CCNC(=O)c2c(C)oc3ncn(CC(C)C)c(=O)c23)c(OC)c1,24%,x,-15%,3%[57.1 µM],-6%[59 µM]
Cc1cccc(N2CCN(C(=O)c3ccc4c(c3)c(C)c(C)n4C)CC2C)c1 (configuration not stated),40µM*,-17%,28µM*,22µM*,45µM*
Cc1[nH]c2ccccc2c1C(=O)COC(=O)c1ccccc1O,15%,x,-1%,x,x
COc1ccc(C2/C(=C(\O)c3ccc(OC)c(Cl)c3)C(=O)C(=O)N2CCN(C)C)cc1 (configuration not stated),30%,1%,-3%,-4%,79µM*
CN(C(=O)COC(=O)CSc1ccc(C(N)=O)cc1[N+](=O)[O-])C1CCS(=O)(=O)C1 (configuration not stated),-3%,x,-10%,6%,-41%
Cc1csc(NC(=O)CSc2nnc(Cc3cccn3C)n2CCc2ccccc2)n1,u,-23%,35µM*,u,45µM*
CC(C)N(C(=O)[C@H]1CC(CC(=O)NCc2ccco2)C(=O)N2CCc3c([nH]c4ccccc34)[C@]12C)C(C)C (some centres not stated),15%,x,-25%,x,x
O=C(CCNC(=O)c1ccc(Br)cc1)NCc1ccco1,13%,x,-8%,13%,11%[0.501 µM]
CCN(CC)C(=O)c1sc2nc(Cc3ccccc3)[nH]c(=O)c2c1C,2%,-2%,u,-21%,u
O=C(C[C@@H]1C/C=C\C[C@@H](NC(=O)OCC2c3ccccc3-c3ccccc32)C(=O)OCCNC1=O)N[C@@H](CO)Cc1ccccc1,8%,x,-27%,x,x
CCOC(=O)c1c(NC(=O)CSc2nc3cccnc3n2C)sc(C(C)=O)c1C,30%,u,-15%,6%,0%[2.33 µM]
Cc1ccc(/C=c2\s/c(=C(/C#N)C(=O)N3CCCC3)n(Cc3ccco3)c2=O)s1,-13%,13µM*,u,u,u
O=C(NCc1ccco1)c1cnn2c(C(F)(F)F)cc(-c3ccccc3)nc12,43%,25µM*,-17%,15%,-50%[12.7 µM]
CCOc1cc(N2CCOCC2)c(OCC)cc1NC(=O)c1cccc(N(C)C)c1,u,-1%,u,40µM*,45µM*
COc1cc(OC)c(NC(=O)C2CC(=O)N(c3ccc4c(c3)OCCO4)C2)cc1Cl (configuration not stated),-8%,x,-24%,4%,45µM*
Cc1ccc2c(c1)c1c3n2CCN(C(=O)C2CC2)C3CCC1 (configuration not stated),-1%,u,-34%,u,40µM*
Cn1cc(Br)c(C(=O)NC(=S)Nc2ccc(S(N)(=O)=O)cc2)n1,-2%,-81%,-7%[11.4 µM],-14%,45µM*
O=C(Nc1ccc(N2CCN(C(=O)c3ccccc3F)CC2)cc1)c1cncc(Br)c1,-20%,-9%,u,u,x
Oc1cc2c(cc1CN1CCN(c3ncccn3)CC1)OCO2,13%,-6%,u,-30%,4µM*
COc1cc(OC)cc(C(=O)NC(=S)NNC(=O)[C@H]2C[C@@H]2c2ccccc2)c1,-23%,-9%,u,-19%,20µM*

# Compound activity: PubChem, National Center for Advancing Translational Sciences (NCATS)
